High-throughput results from PubChem BioAssay.
This is a sample that favours compounds with a hit; in the whole collection about 11% have one here.
NPSR antag: qHTS Assay for Antagonists of the Neuropeptide S Receptor: cAMP Signal Transduction. Potency, µM (top dose mostly 38.3 µM), without a hit: top-dose activity change, negative = inhibition, usual class: inhibitors. AID 1461, 2008. 220,000 compounds, 1% hits. CHO-NPSR cells, cAMP TR-FRET, antagonist mode; active = well fitted curve in the direction sought with a large enough effect; inconclusive = small, poorly fitted or top-dose-only effect, or another doubt; inactive = no such curve, though single readings can be large; an effect the other way counts as inactive or inconclusive; also: potency is read from the fitted curve at half-maximal effect; nearly all actives have a fitted effect of over 50% in size
Target sequence (Q6W5P4 whole entry, looked up): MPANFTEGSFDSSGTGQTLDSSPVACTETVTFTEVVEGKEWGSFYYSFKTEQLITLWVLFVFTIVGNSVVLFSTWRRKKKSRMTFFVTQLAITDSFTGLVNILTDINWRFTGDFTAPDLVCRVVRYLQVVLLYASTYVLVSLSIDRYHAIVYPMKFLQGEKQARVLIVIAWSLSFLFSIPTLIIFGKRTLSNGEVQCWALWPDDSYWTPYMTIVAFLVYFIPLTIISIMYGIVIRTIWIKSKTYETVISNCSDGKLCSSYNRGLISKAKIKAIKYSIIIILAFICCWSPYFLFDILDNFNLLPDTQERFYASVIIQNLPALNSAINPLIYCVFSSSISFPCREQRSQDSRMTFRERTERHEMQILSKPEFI
IMPase inh: qHTS Assay for Identifying the Cell-Membrane Permeable IMPase Inhibitors; CHO-M1 cells, IP1 accumulation, HTRF TR-FRET ratio; inhibition (IP1 accumulation), % at 46.1 µM; 120,000 tested, under 10 active; active = well fitted curve in the direction sought with a large enough effect in the signal ratio, not every such curve was filed as active; inconclusive = small, poorly fitted or top-dose-only effect, or a change in a side signal; inactive = no such curve, though single readings can be large or run the other way; the % refers to the signal ratio;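 also: cells stimulated with carbachol in lithium chloride buffer; plate controls were DMSO basal wells for no effect and reference inhibitor wells for full effect; higher means more IMPase inhibition seen as more IP1 and lower FRET ratio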
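Carbachol-driven Gq signalling in CHO-M1 cells (2000/well) generates IP1. Compounds that block IMPase raise IP1 and so reduce the FRET signal from Eu-anti-IP1 and d2-IP1 after a 10 min room-temperature lysis.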
ALDH1A1 block: qHTS Assay for Inhibitors of Aldehyde Dehydrogenase 1 (ALDH1A1); AID 1030, 2008; Purified ALDH1A1, NADH fluorescence, propionaldehyde substrate; Potency, µM (doses to about 75.3 µM), without a hit: at the top dose activity, negative = inhibition, hits mostly inhibitors; 220,000 compounds, 7.3% hits; Aldehyde dehydrogenase 1A1 (Homo sapiens), P00352;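 also: potency is read from the fitted curve at half-maximal effect; plate controls were no enzyme wells and a reference inhibitor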
PNC assembly inh: High Content Assay for Compounds that inhibit the Assembly of the Perinucleolar Compartment | PC3M PTB-GFP, PNC prevalence imaging, 16 h; stronger effect = lower value | activity change (PNC), negative = inhibition, % at 10 µM | 140,000 compounds, 3.1% hits;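 active = readout at or below -70, meaning at least 70% loss of cells showing the perinucleolar compartment, a nuclear body marking cancer cells; inconclusive = readout between -30 and a set limit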;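 also: plate controls were DMSO wells for no effect and camptothecin positive control wells for full effect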
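Read-out is percentage of cells bearing a perinucleolar compartment, from automated 20x imaging of fixed, Hoechst-stained PC3M PTB-GFP cells. Cells were seeded 4 h, then exposed 16 h to compound (23 nl of library stock) in duplicate plates.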
IMPase Li inh: qHTS Assay for Identifying the Cell-Membrane Permeable IMPase Inhibitors: Potentiation with Lithium | CHO-M1 cells, IP1 TR-FRET (IP-One), carbachol + lithium | Potency, µM (series often up to 59.4 µM), for inactives: top-dose activity, negative = IMPase inhibition, most hits filed as inhibitors | 210,000 compounds, 0.35% hits | AID 1457, 2008; active = well fitted curve in the direction sought with a large enough effect; inconclusive = small, poorly fitted or top-dose-only effect, or another doubt; inactive = no such curve, though single readings can be large; an effect the other way counts as inactive or inconclusive;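 also: IP1 builds up when IMPase is blocked and the TR-FRET signal falls; potency is read from the fitted curve at half-maximal effect; plate controls were basal vehicle for no effect and high inhibitor control for full effect; nearly all actives have a fitted effect of over 50% in size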
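CHO-M1, 2000 cells/well, 16–30 h culture; cpd + low Li+, 30 min 37C; lysis with d2-IP1/Eu-anti-IP1 Ab, 10 min RT; TR-FRET 665/620 ratio and 620 channel; AC50 via Hill.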
HPGD inh: qHTS Assay for Inhibitors of HPGD (15-Hydroxyprostaglandin Dehydrogenase) | 150,000 compounds, 4.3% hits | Potency, µM, for inactives: at the highest dose activity change, negative = inhibition, usual class: inhibitors | purified HPGD, NADH fluorescence kinetic, PGE2 substrate | 15-hydroxyprostaglandin dehydrogenase [NAD(+)] (Homo sapiens), P15428; also: potency is read from the fitted curve at half-maximal effect
Target sequence (P15428 whole entry, looked up): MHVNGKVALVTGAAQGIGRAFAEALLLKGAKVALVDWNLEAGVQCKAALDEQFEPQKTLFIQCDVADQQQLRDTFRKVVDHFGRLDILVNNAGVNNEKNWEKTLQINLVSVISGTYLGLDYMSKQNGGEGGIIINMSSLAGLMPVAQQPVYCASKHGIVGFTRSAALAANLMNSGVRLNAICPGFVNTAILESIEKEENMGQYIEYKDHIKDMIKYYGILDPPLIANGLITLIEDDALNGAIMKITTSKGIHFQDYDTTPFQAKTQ
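20 nM HPGD preincubated 15 min at room temperature with compound in 50 mM Tris-HCl pH 8, 0.01% Tween 20. Started with 1 mM NAD+ and 30 uM prostaglandin E2; NADH fluorescence (360/450 nm) read 5 times over 30-s intervals, last minus first.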
* = called active by the depositor; u = inconclusive; x = no result shown; [ ] = remark or other dose. Unless noted, calls follow the shape of the dose curve; as a rule, active = well fitted inhibition curve with a large enough effect (not every such curve was filed as active); inconclusive = small, poorly fitted or top-dose-only effect, or another doubt; inactive = no such curve, though single readings can be large or run the other way. Unless noted, % is scaled to controls: 0 for no effect and ±100 for the full control effect.

SMILES	NPSR antag	IMPase inh	ALDH1A1 block	PNC assembly inh	IMPase Li inh	HPGD inh
COc1cc(OC)c2c(-c3ccccc3)cc(=O)oc2c1	21.7%	x	14.1µM*	x	-1.7%	x
COc1ccc(CCNC(=O)CSc2nc3[nH]ncc3c(=O)[nH]2)cc1OC	12.8%	x	-6.9%	x	-6.3%	x
COCCNC(=O)Nc1ccc2nc(C)sc2c1	1.4%[46.1 µM]	x	u	1.2	-1.2%	-13.1%
COc1ccc(C)cc1S(=O)(=O)Nc1ccc(F)c(Cl)c1	-13.2%[46.1 µM]	-12.2	-5.3%	u	2.1%	28.2µM*
O=C(CCC(=O)OCC(=O)c1ccc(Cl)cc1Cl)Nc1cccc2cccnc12	-7.8%[46.1 µM]	-12.6	28.2µM*	26.1	-4.0%[38.3 µM]	-17.1%
CCCCc1cc(=O)oc2c(CN3CCCC3)c(O)c(Cl)cc12	-3.6%[46.1 µM]	u	u	18.5	10µM*	u
Cc1cc2c(=O)n(CC(=O)N3CCN(c4ccccc4)CC3)cnc2s1	11.8%[46.1 µM]	0.3	2.0%	-122.4*	8.1%[38.3 µM]	-4.3%
CCCCNC(=S)N(C)/N=C/c1ccc(F)cc1	5.4%	x	2.9%	-21.2	-2.7%	28.2µM*
CC1=C(C(=O)NCCN2CCOCC2)C2(CCC(C)CC2)OC1=O (centres undefined)	-0.5%[46.1 µM]	7.4	-1.5%	3.9	36.4%[38.3 µM]	-2.9%
O=C(COC(=O)Cc1cn2ccsc2n1)Nc1nc2ccccc2s1	-23.1%[46.1 µM]	-3.2	-13.0%	-100.0*	-16.1%[38.3 µM]	-3.7%
Cc1ccc(S(=O)(=O)NCCNC(=O)c2nonc2N)cc1	4.9%	x	3.7%	45.0	-7.6%	-12.4%
CC(C)(C)C1=Nn2c(nnc2-c2n[nH]c3c2CCC3)SC1	-8.1%[46.1 µM]	-5.3	u	u	-1.2%[38.3 µM]	15.8µM*
O=C(Nc1nnc(SCC(=O)N2CCCCC2)s1)c1cccs1	-1.8%[46.1 µM]	11.5	u	16.2	-6.6%[38.3 µM]	14.1µM*
Cc1ccc(/C=C(\CCC(=O)O)c2nc3ccccc3s2)cc1[N+](=O)[O-]	-27.9%	x	u	u	17.0%	-8.4%
COc1ccc(/C=N/N2CCOCC2)cc1COc1ccc(F)cc1	-21.9%	x	-25.7%	x	9.8%	x
Brc1ccc(-c2nc(-c3ccncc3)no2)o1	-3.2%[46.1 µM]	-5.1	11.2%	-89.0*	-7.7%[38.3 µM]	-7.7%
COCCNC(=O)CSc1nc2nc(C)cc(C)n2n1	5.0%[46.1 µM]	3.2	-9.1%	-16.9	1.2%[38.3 µM]	20µM*
Cc1nc2ccccn2c1C(=O)N/N=C/c1cc(C)n(-c2ccc(Cl)cc2)c1C	u	9.3	u	-100.0*	17.2%	u
O=C1C=CCC(/C=C/c2ccccc2)O1 (centres undefined)	16.2%	x	2.5%	u	-0.7%	-1.8%
COC(=O)CCCC1=CC2=C(c3ccccc3)C(=O)C(C)(OC(=O)C3CCCC3)C(=O)C2=CN1CCc1c[nH]c2ccccc12 (centres undefined)	-4.8%	x	3.16µM*	x	9.3%	-9.4%
O=C(Nc1ccc(Cl)cc1)N1CCCC(Cn2cccc2)C1 (centres undefined)	25.1%	x	x	x	x	x
CN(C)c1ccc(-c2ccc3ncnc(-n4ccnc4)c3c2)cc1	x	x	u	x	5.9%	x
O=C(O)c1cnc(-c2ccccc2)nc1Sc1ccc(Cl)cc1Cl	-5.1%[46.1 µM]	-7.5	-15.0%	13.7	-3.8%[38.3 µM]	-17.8%
CCCCN(C)C(=O)c1coc(=O)c2ccccc12	2.8%[46.1 µM]	0.5	-2.8%	-0.3	-17.4%[38.3 µM]	22.4µM*
O=C1C=C(NNC(=O)c2ccccc2Br)CCC1	8.5%	x	1.7%	124.4	3.1%	-13.1%
SMILES	NPSR antag	IMPase inh	ALDH1A1 block	PNC assembly inh	IMPase Li inh	HPGD inh
Cc1ccc2[nH]c(=O)c(CN(Cc3nnnn3Cc3ccccc3)C3CCCC3)cc2c1	-4.3%[46.1 µM]	-3.3	20µM*	27.7	26.9%[38.3 µM]	-12.2%
CCC(C)Nc1ccc(NC(C)CC)cc1 (centres undefined)	x	x	8.91µM*	x	49.1%	-12.8%
C/C(CC(=O)Nc1ccccn1)=N\NC(=O)c1ccccc1	15.3%	4.3	9.1%	12.1	-0.5%	-0.8%
COc1ccc(OC)c(NC(=O)CSc2nnc(CNc3ccc(C)cc3C)o2)c1	u	-0.1	u	12.5	9.3%[38.3 µM]	-13.7%
O=C(N/N=C/c1ccc(N2CCOCC2)c([N+](=O)[O-])c1)c1ccc(F)cc1	-6.3%[46.1 µM]	-0.6	5.01µM*	8.5	18.7%[38.3 µM]	-15.1%
Cc1ccc(NC(=O)CSc2nc3c([nH]c4ccccc43)c(=O)n2C)cc1	-17.9%	x	-16.3%	x	21.0%	x
COc1cc(/C=N/NC(=S)Nc2cccc(S(=O)(=O)N(C)C)c2)ccc1O	3.2%	x	-1.1%	98.1	2.4%	-17.1%
CCOC(=O)c1c(-c2ccccc2)csc1NC(=O)CSc1nnc(C)s1	-9.4%	x	-7.3%	125.5	7.5%	-8.2%
CCOC(=O)C1CCN(Cc2ccc(N(C)C)cc2)CC1	-9.3%[46.1 µM]	14.3	-11.5%	-27.6	22.1%[38.3 µM]	-3.0%
COc1ccc(C(=O)COC(=O)CN2C(=O)C3C4C=CC(C5CC45)C3C2=O)cc1 (centres undefined)	5.0%	x	12.6µM*	-11.8	6.6%	-11.0%
Cc1cccc2sc(NC(=O)CN3C(=O)c4ccccc4C3=O)nc12	8.0%	-9.3	10.1%	u	5.9%	-7.2%
Cc1nnc(Sc2cc(NCCCO)c([N+](=O)[O-])c3nonc23)s1	u	x	u	x	29.0%	x
Cc1cccc(N(C)C(=O)COc2cc(=O)n(C)c3ccccc23)c1	1.9%[46.1 µM]	3.4	-15.7%	20.5	-6.0%[38.3 µM]	-9.7%
COc1ccc(NC(=O)c2oc3ccc(S(=O)(=O)N4CCC5(CC4)OCCO5)cc3c2C)cc1	u	3.8	22.4µM*	u	16.9%	-26.2%
O=C(CCC(=O)Nc1nnc(C2CCCCC2)s1)NCc1ccccc1	23.4%	x	x	x	x	x
Cc1cc(NC(=O)C(C)C)ncc1NC(=O)c1ccccn1	16.5%	x	-6.7%	x	4.8%	x
CN(C)c1ccc(/C=C(\C#N)C(=O)c2ccccc2)cc1	-16.2%	x	7.08µM*	x	x	x
CCCc1n[nH]c2c1/C(=N/O)CC(c1ccccc1)C2 (centres undefined)	-23.6%[46.1 µM]	-0.4	5.1%	u	7.8%	7.08µM*
